Rows were chosen to be rich in hits. Some 0.74% of all compounds tested hit in one or more screens of this group.
Furin inhibitor: inhibitors of human furin | inhibition, % at 20 µM or 30 µM | AID 463115 | P09958 | purified furin, fluorogenic substrate cleavage | actives 0.061% (n = 220,000); in the data active = inhibition above about 25%
Target sequence (P09958 108-714 limits assumed): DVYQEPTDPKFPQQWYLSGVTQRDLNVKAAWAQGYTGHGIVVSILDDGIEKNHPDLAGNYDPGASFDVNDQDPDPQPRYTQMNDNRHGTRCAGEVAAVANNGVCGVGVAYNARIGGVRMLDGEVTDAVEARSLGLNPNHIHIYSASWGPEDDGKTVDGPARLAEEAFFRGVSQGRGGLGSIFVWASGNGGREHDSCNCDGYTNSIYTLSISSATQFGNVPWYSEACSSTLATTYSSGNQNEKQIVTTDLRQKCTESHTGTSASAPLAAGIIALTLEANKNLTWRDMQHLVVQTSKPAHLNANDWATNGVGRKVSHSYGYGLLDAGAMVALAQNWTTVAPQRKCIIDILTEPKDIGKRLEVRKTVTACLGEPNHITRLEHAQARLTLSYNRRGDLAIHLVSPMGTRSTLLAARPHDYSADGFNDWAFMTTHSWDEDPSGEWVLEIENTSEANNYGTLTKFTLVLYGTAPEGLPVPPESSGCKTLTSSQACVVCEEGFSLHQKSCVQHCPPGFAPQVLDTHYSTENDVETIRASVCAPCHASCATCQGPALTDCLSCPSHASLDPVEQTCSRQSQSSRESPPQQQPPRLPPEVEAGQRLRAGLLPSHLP
HMGR II inh: E. faecalis class II HMG-CoA reductase inhibition; purified E. faecalis HMGR, NADPH absorbance 340 nm kinetic; inhibition, % at 10 µM; actives 0.41% (n = 190,000);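 active = inhibition above a set limit, the median over all tested compounds plus 3 SD, cut at about 9.5% in these data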;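 also: enzyme runs in reverse so mevalonate oxidation gives rising NADPH absorbance; 0% = complete reaction with DMSO and 100% = background rate lacking mevalonate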
p97 ATPase inh: inhibitors of human p97 ATPase. P55072. recombinant p97 ATPase, Kinase-Glo ATP luminescence, 3 h. inhibition, % at 8 µM. actives 0.42% (n = 220,000). AID 1481; in the data active = inhibition above about 15%;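 also: 0% = DMSO vehicle and 100% = wells lacking enzyme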
pCIP destab: p/CIP protein destabilization; F442A p/CIP-EGFP cells, EGFP fluorescence, 16 h; decrease of EGFP signal, % at 10 µM; actives 0.01% (n = 290,000); AID 1984;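 active = EGFP signal decrease of at least 30% at 10 µM or well 3 SD below plate mean, unless failing retest; inactive = the rest, including hits failing retest or dose response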
Tb hexokinase: blocks Trypanosoma brucei hexokinase 1 activity; recombinant TbHK1, G6PDH-coupled NADH A340; inhibition, % at 10 µM; actives 0.11% (n = 220,000); AID 1430;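 active = inhibition of 50% or more in the single-dose primary screen; inactive = inhibition below 50%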
Redox H2O2 prof: compounds producing H2O2 with reducing agent – biochemical, NIH compound library profiling, artefact control for MLSCN library redox annotation, primary screen | AID 878 | actives 0.03% (n = 200,000) | DTT-dependent redox cycling H2O2, phenol red/HRP absorbance; 100% = 100 µM peroxide control, 0% = buffer | activation, % at 10 µM;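 active = activation of at least 50% relative to the plate's high and low controls in the primary single-dose screen; inactive = activation below 50%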;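 also: compound incubated with DTT at 0.8 mM final as the reducing agent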
The depositor's hits bear a star.

For CN(C)c1ccc(C2(c3ccc(N(C)C)cc3)OC(=O)c3cc(N)ccc32)cc1 the results were pCIP destab -10.
CC(OC(=O)C1=Cc2ccccc2OC1)C(=O)NCc1ccco1 (stereo not drawn) was read as Furin inhibitor -16, HMGR II inh -7, p97 ATPase inh 1, pCIP destab -35, Tb hexokinase -8 and Redox H2O2 prof 0.
`CC(C)OCCCNC(=O)Nc1cccc2ccccc12` gave Furin inhibitor -29, HMGR II inh 14*, p97 ATPase inh 3, pCIP destab -12, Tb hexokinase -4 and Redox H2O2 prof 0.
Screening Cc1c(NC(=O)c2ccc(Cl)c(S(=O)(=O)N3CCOCC3)c2)c(=O)n(-c2ccccc2)n1C returned Furin inhibitor 30*, HMGR II inh -2, p97 ATPase inh 1, pCIP destab 2, Tb hexokinase -2 and Redox H2O2 prof 3.
For Cc1ccnc(SCc2cc(=O)c(OC(=O)c3ccco3)co2)n1 the results were Furin inhibitor -22, HMGR II inh -4, p97 ATPase inh 7, pCIP destab 2, Tb hexokinase 3 and Redox H2O2 prof 0.
For c1ccc(-c2nnc(SCc3nnc(-c4cccs4)o3)o2)cc1 the results were Furin inhibitor 1, HMGR II inh 16*, p97 ATPase inh -8, pCIP destab 2, Tb hexokinase -3 and Redox H2O2 prof 0.
For C=CCN(c1ccccc1)S(=O)(=O)c1cccc2cccnc12 the results were Furin inhibitor -15, p97 ATPase inh 4, pCIP destab 0 and Tb hexokinase -1.
Screening CC(C(=O)O)N1C(=O)c2ccccc2C1=O (stereo not drawn) returned Furin inhibitor -16, HMGR II inh 12*, p97 ATPase inh 6, pCIP destab -5, Tb hexokinase 3 and Redox H2O2 prof 0.
COc1cc(C(=O)NC(C)c2ccc3ccccc3c2)cc(Cl)c1O (stereo not drawn) was read as pCIP destab -12.
`O=C(c1cccc(Cl)c1)N1CCN(Cc2ccncc2)CC1` gave Furin inhibitor -21, HMGR II inh -2, p97 ATPase inh 0, pCIP destab 29*, Tb hexokinase 0 and Redox H2O2 prof -3.
For O=C(O)Cn1c(=O)c2c3c(sc2n(Cc2ccccc2F)c1=O)CCCC3 the results were pCIP destab 7.
`COCCn1c(SCC#N)nnc1-c1ccc(OC)cc1` gave Furin inhibitor -32, HMGR II inh 13*, p97 ATPase inh -3, pCIP destab 0, Tb hexokinase -3 and Redox H2O2 prof 0.
`COc1cc(/C=C/C(=O)OCC(=O)NC(=O)NC(C)C)ccc1OCC#N` gave Furin inhibitor -7, HMGR II inh -9, p97 ATPase inh 2, pCIP destab -8, Tb hexokinase -14 and Redox H2O2 prof 0.
Screening CSc1ccc(C2CC(=O)Nc3c2c(=O)n(C)c(=O)n3C)cc1 (stereo not drawn) returned Furin inhibitor -22, p97 ATPase inh 6, pCIP destab -7 and Tb hexokinase -10.
For COc1ccc(NC(=O)CSc2nccn2C)cc1S(N)(=O)=O the results were Furin inhibitor -32, HMGR II inh 10*, p97 ATPase inh 5, pCIP destab 14, Tb hexokinase 4 and Redox H2O2 prof 4.
CSC1=NCCN1C(=O)c1ccc(S(=O)(=O)N(C)C)cc1 was read as Furin inhibitor -8, HMGR II inh -9, p97 ATPase inh 15*, pCIP destab -14, Tb hexokinase 2 and Redox H2O2 prof -1.
COc1ccc(N2CC(C(=O)N/N=C/c3ccc(C)cc3)CC2=O)cc1 (stereo not drawn) was read as Furin inhibitor -13, HMGR II inh -4, p97 ATPase inh 15*, pCIP destab 12, Tb hexokinase 6 and Redox H2O2 prof -1.
For Cc1cc(-c2ccc(C(C)C)c(S(=O)(=O)NCCN3CCC(C)CC3)c2)on1 the results were pCIP destab 1.
Cc1ccc(S(=O)(=O)N2CCC(=O)N(C(COC(=O)Nc3ccccc3)Cc3ccccc3)CC2)cc1 (stereo not drawn) was read as Furin inhibitor -17, HMGR II inh -9, p97 ATPase inh 8, pCIP destab -2, Tb hexokinase 1 and Redox H2O2 prof 3.
COc1ccc(NC(=O)Cn2cccc2)cc1Cl was read as Furin inhibitor -21, HMGR II inh 11*, p97 ATPase inh 4, pCIP destab 1, Tb hexokinase 4 and Redox H2O2 prof 2.
Cn1c(=O)c(C(=O)CN2CC(=O)Nc3ccccc32)c(N)n(Cc2ccccc2)c1=O was read as Furin inhibitor -26, HMGR II inh -5, p97 ATPase inh 5, pCIP destab -27, Tb hexokinase -7 and Redox H2O2 prof 0.
Screening CCOc1ccc(-n2c(COc3ccc(C)cc3)nnc2SCC(N)=O)cc1 returned Furin inhibitor -1, HMGR II inh -5, p97 ATPase inh -10, pCIP destab -2, Tb hexokinase 0 and Redox H2O2 prof -1.
For O=C(NCCc1ccc2c(c1)OCCO2)c1ccccn1 the results were pCIP destab -8.
Screening CCc1ccc(NC(=O)CCCNC(=O)Cn2cnc3sc(C)c(C)c3c2=O)cc1 returned pCIP destab -10.
NS(=O)(=O)c1cc(C(=O)OCC(=O)Nc2ccc(N3CCCCC3)cc2)ccc1Cl was read as Furin inhibitor -9, p97 ATPase inh -11, pCIP destab 1 and Tb hexokinase -7.
Screening CCOc1nc(NCc2ccco2)nc(Nc2ccccc2F)n1 returned Furin inhibitor -19, HMGR II inh 13*, p97 ATPase inh -3, pCIP destab -13, Tb hexokinase -6 and Redox H2O2 prof 1.
Screening C=CCc1cccc2cc(C(=O)Nc3ccccc3C(=O)O)c(=O)oc12 returned Furin inhibitor -12, HMGR II inh -6, p97 ATPase inh 22*, pCIP destab -6, Tb hexokinase 1 and Redox H2O2 prof -1.
O=C(Nc1ccc(N2CCOCC2)c(Cl)c1)c1ccc([N+](=O)[O-])o1 was read as Furin inhibitor -9, HMGR II inh 26*, p97 ATPase inh 3, pCIP destab -8, Tb hexokinase -21 and Redox H2O2 prof 0.
For COc1cc(/C=C2\CC/C(=C\c3cc(OC)c(OC)c(OC)c3)C2=O)cc(OC)c1OC the results were Furin inhibitor 1, HMGR II inh -2, p97 ATPase inh 0, pCIP destab -7, Tb hexokinase -4 and Redox H2O2 prof 4.
For CCCC(=O)NC(=S)Nc1ccc(Cl)cn1 the results were Furin inhibitor -16, HMGR II inh 29*, p97 ATPase inh 6, pCIP destab -18, Tb hexokinase 1 and Redox H2O2 prof 1.

Bioassay records as filed in PubChem BioAssay.
